Source: PubChem BioAssay
ELG1 genotox: qHTS screen for small molecules that induce genotoxicity in human embryonic kidney (HEK293T) cells expressing luciferase-tagged ELG1 | hit rate 1.3% among 330,000 | HEK293T ELG1-luciferase reporter, luminescence, 16 h | Potency, µM (series often up to 46 µM), without a hit: at the highest dose activity change, positive = activation, hits mostly activators; also: % of control where 0% means no effect; nearly all actives have a fitted effect of over 60% in size
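Genotoxicity was scored as increased ELG1-luciferase reporter signal, measured by ONE-Glo luminescence (30 min, room temperature). Compound or vehicle exposure of the HEK293T reporter cells lasted 16 hr at 37°C.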
SMN2 splice up: qHTS Assay for Enhancers of SMN2 Splice Variant Expression. AID 1458, 2008. HEK293 SMN2-luciferase splicing reporter, luminescence, 30-36 h. hit rate 2.8% among 210,000. Potency, µM (highest dose often 46.1 µM), for inactives: at the highest dose activity change, positive = activation, most hits filed as activators; also: % of control where 0% means no effect; nearly all actives have a fitted effect of over 55% in size
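HEK293 cells carry an SMN2 […]–luciferase reporter in which exon 7 inclusion puts luciferase in frame. Cells were plated 10-12 h before compound addition, then incubated 30-36 h at 37C. ONE-Glo luminescence was read; sodium butyrate at 4.5 mM final served as control.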
ELG1 repair inh: qHTS screen for small molecules that inhibit ELG1-dependent DNA repair in human embryonic kidney (HEK293T) cells expressing luciferase-tagged ELG1 | AID 504467, 2011 | hit rate 2.3% among 330,000 | HEK293T ELG1-luciferase reporter, luminescence, 16 h; DNA damage induced by 5-fluorouridine | Potency, µM (highest dose often 46.1 µM), inactives show at the highest dose activity change, negative = inhibition, hits mostly inhibitors; also: % is scaled to controls: 0 for no effect and ±100 for the full control effect; nearly all actives have a fitted effect of over 55% in size
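Overnight (16 hr) co-exposure of 2,000 cells/well to 5-fluorouridine and compound at 37 °C preceded detection. Luciferase was quantified via ONE-Glo luminescence; loss of signal denotes inhibition.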
NPC1 prom act: qHTS Assay for NPC1 Promoter Activators; Huh7 NPC1 promoter luciferase reporter, 24 h; Potency, µM (series often up to 9.22 µM), for the others: at the top dose activation, most hits filed as activators; hit rate 2.4% among 320,000; also: % of control where 0% means no effect; nearly all actives have a fitted effect of over 60% in size
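Huh7 reporter cells (NPC1 promoter driving luciferase) are dosed with compound for 24 h at 37 °C, 5% CO2; luciferase detection reagent is then added and luminescence measured after 10 min at ambient temperature.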
Rab9 promoter act: qHTS Assay for Rab9 Promoter Activators | Potency, µM (highest dose often 9.22 µM), for inactives: at the highest dose activation, negative = inhibition, hits mostly activators | hit rate 2.8% among 320,000 | Huh7 Rab9 promoter-luciferase reporter, luminescence, 24 h; also: % of control where 0% means no effect; nearly all actives have a fitted effect of over 60% in size
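Using Huh7 cells stably transfected with Rab9 promoter–luciferase, compounds were incubated 24 h at 37 °C, 5% CO2; luciferase luminescence was read 10 min after reagent addition.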
FLuc modulator: qHTS profiling assay for firefly luciferase inhibitor/activator using purifed enzyme and Km concentrations of substrates (counterscreen for miR-21 project) | Luciferin 4-monooxygenase (Photinus pyralis), P08659 | purified FLuc, Km substrates, luminescence inhibition | Potency, µM (titrated, usually from 57.5 µM), for the others: top-dose activity change, negative = inhibition, actives largely listed as inhibitors | hit rate 6.9% among 360,000;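 also: plate controls were vehicle for no effect and reference inhibitor for full effect; nearly all actives have a fitted effect of over 55% in size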
Target sequence (P08659 whole entry, looked up): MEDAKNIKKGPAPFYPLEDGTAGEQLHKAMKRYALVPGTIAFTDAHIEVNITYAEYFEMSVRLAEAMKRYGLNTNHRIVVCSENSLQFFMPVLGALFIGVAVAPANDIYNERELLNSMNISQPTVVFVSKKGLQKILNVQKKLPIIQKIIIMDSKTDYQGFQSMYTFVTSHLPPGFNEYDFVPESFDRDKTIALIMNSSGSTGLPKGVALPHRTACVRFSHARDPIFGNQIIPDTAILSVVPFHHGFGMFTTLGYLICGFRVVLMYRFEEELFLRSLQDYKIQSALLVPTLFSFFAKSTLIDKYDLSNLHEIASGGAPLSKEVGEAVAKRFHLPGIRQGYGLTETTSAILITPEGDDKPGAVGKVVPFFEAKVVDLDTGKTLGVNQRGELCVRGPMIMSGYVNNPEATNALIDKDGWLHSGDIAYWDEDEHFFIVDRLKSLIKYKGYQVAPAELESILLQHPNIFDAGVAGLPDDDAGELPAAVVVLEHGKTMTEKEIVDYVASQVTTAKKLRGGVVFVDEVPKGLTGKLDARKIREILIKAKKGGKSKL
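Biochemical qHTS of compounds, final roughly 60 µM downward over six points, against 10 nM purified firefly luciferase using Km concentrations of substrates (10 uM D-luciferin, 10 uM ATP) in Tris acetate pH 7.5 buffer; luminescence output.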
* marks the source's active call; other numbers are inactive results; [ ] = remark or other dose. This is a sample that favours compounds with a hit; in the whole collection about 9.2% have one here. Calls follow the shape of the dose curve; as a rule, active = well fitted curve in the direction sought with a large enough effect; inconclusive = small, poorly fitted or top-dose-only effect, or another doubt; inactive = no such curve, though single readings can be large; an effect the other way counts as inactive or inconclusive. Potency is read from the fitted curve at half-maximal effect.

CN(C)/C=C/C(=O)c1ccc(Oc2ccccc2)cc1 was read as ELG1 genotox 4.11µM*, SMN2 splice up 12.6µM*, ELG1 repair inh inconclusive, NPC1 prom act inconclusive, Rab9 promoter act 1.41µM* and FLuc modulator 4.26µM*.
For COc1ccccc1N1CCN(C(=O)CCn2nc(C)c(S(=O)(=O)N3CCCC3)c2C)CC1 the results were FLuc modulator -0.5%.
Screening CCC(=O)NC1=C(Nc2ccc(N)cc2)C(=O)c2ccccc2C1=O returned ELG1 genotox 14.0%, ELG1 repair inh inconclusive, NPC1 prom act 27.2%, Rab9 promoter act 2.82µM* and FLuc modulator 26.9µM*.
For Cc1cc(C)c2oc(-c3cccc(N)c3)nc2c1 the results were ELG1 genotox inconclusive, ELG1 repair inh inconclusive, NPC1 prom act 3.55µM*, Rab9 promoter act inconclusive and FLuc modulator 3.79µM*.
For C/C(=N/OC(=O)c1cccc(Cl)c1)c1nccs1 the results were ELG1 genotox -2.6%, SMN2 splice up -4.5%, ELG1 repair inh -4.7%, NPC1 prom act 4.1%, Rab9 promoter act 0.7% and FLuc modulator 2.13µM*.
CCCCOc1ccc(C(=O)Nc2cccc(C)n2)cc1 was read as ELG1 genotox 12.7%, SMN2 splice up inconclusive, ELG1 repair inh inconclusive, NPC1 prom act 3.55µM*, Rab9 promoter act inconclusive and FLuc modulator 3.01µM*.
For CCc1ccc(OCC(=O)NCC(c2ccc(Cl)cc2)N2CCOCC2)cc1 (stereo unspecified) the results were FLuc modulator -9.2%.
`CN(C)c1ccc(N/C=C/C(=O)c2ccco2)cc1` gave ELG1 genotox inconclusive, ELG1 repair inh inconclusive, NPC1 prom act 3.55µM*, Rab9 promoter act 2.82µM* and FLuc modulator 0.269µM*.
`CCOc1ccc(/C=N/NS(=O)(=O)c2ccc(C)cc2)cc1OC` gave ELG1 genotox -0.4%, ELG1 repair inh -12.2%, NPC1 prom act -0.7%, Rab9 promoter act 2.3% and FLuc modulator -2.5%.
`Cn1c2c(c(=O)[nH]c1=O)C(c1ccc(O)cc1)C1=C(N2)c2ccccc2C1=O` (stereo unspecified) gave ELG1 genotox 0.6%, SMN2 splice up -18.0%, ELG1 repair inh inconclusive, NPC1 prom act -11.0%, Rab9 promoter act -3.9% and FLuc modulator 16.9µM*.
For COc1cc(C(=O)NCC2(c3ccccc3)CCCC2)cc(OC)c1OC the results were ELG1 genotox -8.3%, ELG1 repair inh inconclusive, NPC1 prom act 2.4%, Rab9 promoter act -0.3% and FLuc modulator 3.6%.
Cn1c(=O)c2c(nc(Br)n2Cc2ccccc2Cl)n(C)c1=O was read as ELG1 genotox -8.9%, SMN2 splice up -20.4%, ELG1 repair inh -7.2%, NPC1 prom act -3.1%, Rab9 promoter act -9.4% and FLuc modulator 2.4%.
For Fc1cccc(-c2nnn3c2nc(Cl)c2ccccc23)c1 the results were ELG1 genotox 24.0%, SMN2 splice up 1.2%, ELG1 repair inh inconclusive, NPC1 prom act -3.9%, Rab9 promoter act -0.9% and FLuc modulator 1.69µM*.
C/C(=N\NC(=O)c1cccc([N+](=O)[O-])c1)c1ccco1 was read as ELG1 genotox 4.0%, ELG1 repair inh inconclusive, NPC1 prom act 1.8%, Rab9 promoter act 1.1% and FLuc modulator -12.2%.
Screening CCCn1c(SCC(=O)N2CCc3ccccc32)nnc1-c1ccco1 returned ELG1 genotox -5.2%, SMN2 splice up -0.8%, ELG1 repair inh -8.6%, NPC1 prom act -15.9%, Rab9 promoter act 1.7% and FLuc modulator -2.0%.
O=C(NCCc1ccccc1)c1ccc(CSc2nc3cccnc3n2Cc2ccc(F)cc2)cc1 was read as FLuc modulator -11.4%.
O=C(CSc1nnc(-c2ccccc2Br)o1)N1CCOCC1 was read as ELG1 genotox inconclusive, ELG1 repair inh inconclusive, NPC1 prom act 2.82µM*, Rab9 promoter act 3.98µM* and FLuc modulator 19µM*.
`CC(C)Oc1ccc(C(=O)/C=C2/C(=O)Nc3ccccc32)cc1` gave ELG1 genotox inconclusive, ELG1 repair inh -23.5%, NPC1 prom act 0.8%, Rab9 promoter act 6.1% and FLuc modulator 5.36µM*.
For C(=C(c1ccccc1)c1ccccc1)c1ccccn1 the results were ELG1 genotox 3.1%, ELG1 repair inh 11.5%, NPC1 prom act -2.6%, Rab9 promoter act 2.5% and FLuc modulator 0.8%.
For CC(=O)Nc1ccc(NC(=O)C(C)OC(=O)C(C)SCC(=O)Nc2ccc(F)cc2)cc1 (stereo unspecified) the results were ELG1 genotox 1.9%, ELG1 repair inh 2.8%, NPC1 prom act -0.4%, Rab9 promoter act -17.1% and FLuc modulator 3.0%.
Screening O=C1NC(=S)N/C1=C/C=C/c1ccccc1 returned ELG1 genotox inconclusive, SMN2 splice up 20.3%, ELG1 repair inh inconclusive, NPC1 prom act 18.2%, Rab9 promoter act inconclusive and FLuc modulator -14.1%.
`O=c1c2[nH]c3ccc(F)cc3c2ncn1C1CCCCC1` gave ELG1 genotox 13.9%, SMN2 splice up 6.6%, ELG1 repair inh inconclusive, NPC1 prom act inconclusive, Rab9 promoter act 3.98µM* and FLuc modulator -10.8%.
Screening N#Cc1cccc(NC(=O)Cn2cnc(S(=O)(=O)N3CCOCC3)c2)c1 returned ELG1 genotox 3.9%, ELG1 repair inh -6.9%, NPC1 prom act -0.7%, Rab9 promoter act -0.6% and FLuc modulator 1.6%.
`CSc1cccc(NC(=S)N2CCC(c3ccccc3)C2)c1` (stereo unspecified) gave ELG1 genotox 13.2%, ELG1 repair inh inconclusive, NPC1 prom act 18.5%, Rab9 promoter act 13.8% and FLuc modulator 15.1µM*.
`COc1cccc(CNC(=O)CCCn2ccc3cc(S(=O)(=O)N4CCCC4)ccc32)c1` gave ELG1 genotox -10.0%, ELG1 repair inh 23.1µM*, NPC1 prom act -1.0%, Rab9 promoter act -4.9% and FLuc modulator -8.0%.
For CC(=O)Nc1ccc(S(=O)(=O)N2CCN=C2SCc2ccc(F)cc2)cc1 the results were ELG1 genotox -2.6%, ELG1 repair inh 2.91µM*, NPC1 prom act -1.3%, Rab9 promoter act -12.9% and FLuc modulator -3.8%.
